In the supplement of paper PMC6555819:

What was measured:
Assay in all cases: PBM binding z-score (relative to random genomic background probes); higher = stronger binding; sequences stand for … in GC…GCGATTGACAGCGTAGAATGAAGG
[1] = system: FXR:RXRa (NR concentration 270 nM, RXRa partner concentration 90 nM)
In short: (§1)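 Binding z-scores take random background probes as their reference. They come from custom Agilent 4×180K protein-binding microarrays incubated 1 h with ligand-free nuclear receptor dimers, with antibodies against each partner (one per run) detecting binding. Scanned fluorescence was regression-normalized.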

[2] = system: LXRa:RXRa (NR concentration 270 nM, RXRa partner concentration 90 nM)
In short: as §1

[3] = system: LXRa homodimer (NR concentration 270 nM)
In short: as §1

[4] = system: LXRb:RXRa (NR concentration 270 nM, RXRa partner concentration 90 nM)
In short: as §1

[5] = system: LXRb homodimer (NR concentration 270 nM)
In short: as §1

[6] = system: PPARa:RXRa (NR concentration 270 nM, RXRa partner concentration 90 nM)
In short: as §1

[7] = system: PPARg:RXRa (NR concentration 180 nM, RXRa partner concentration 90 nM)
In short: as §1

[8] = system: PPARg:RXRa 270nM:90nM, anti-RXR (NR concentration 270 nM, RXRa partner concentration 90 nM)
In short: as §1

[9] = system: PPARg:RXRa 30nM:10nM, anti-RXR (NR concentration 30 nM, RXRa partner concentration 10 nM)
In short: as §1

[10] = system: PPARg:RXRa 90nM:30nM, anti-RXR (NR concentration 90 nM, RXRa partner concentration 30 nM)
In short: as §1

[11] = system: PPARg:RXRa DBDmut IVT, anti-RXR (DBD mutation: RXRa K156A/R161A, NR concentration 270 nM, RXRa partner concentration 90 nM)
In short: as §1

[12] = system: PPARg:RXRa IVT, anti-PPARg (NR concentration 270 nM, RXRa partner concentration 90 nM)
In short: as §1

[13] = system: PPARg DBDmut:RXRa IVT, anti-PPARg (DBD mutation: PPARg1 K132A/R137A, NR concentration 270 nM, RXRa partner concentration 90 nM)
In short: as §1

[14] = system: PPARg DBDmut IVT, anti-PPARg (DBD mutation: PPARg1 K132A/R137A, NR concentration 270 nM)
In short: as §1

[15] = system: PPARg homodimer (NR concentration 180 nM)
In short: as §1

[16] = system: PXR:RXRa (NR concentration 270 nM, RXRa partner concentration 90 nM)
In short: as §1

[17] = system: PXR homodimer (NR concentration 270 nM)
In short: as §1

[18] = system: RARa:RXR (NR concentration 270 nM, RXRa partner concentration 90 nM)
In short: as §1

[19] = system: RARa homodimer (NR concentration 270 nM)
In short: as §1

[20] = system: RARb:RXRa (NR concentration 270 nM, RXRa partner concentration 90 nM)
In short: as §1

Sequence	PBM binding z-score [1]	PBM binding z-score [2]	PBM binding z-score [3]	PBM binding z-score [4]	PBM binding z-score [5]	PBM binding z-score [6]	PBM binding z-score [7]	PBM binding z-score [8]	PBM binding z-score [9]	PBM binding z-score [10]	PBM binding z-score [11]	PBM binding z-score [12]	PBM binding z-score [13]	PBM binding z-score [14]	PBM binding z-score [15]	PBM binding z-score [16]	PBM binding z-score [17]	PBM binding z-score [18]	PBM binding z-score [19]	PBM binding z-score [20]
CGTCCAAGGTCAAAGGTCCGTGAAGAGATGACGG	7.36	5.64	0.823	4.24	0.921	5.73	6.71	6.69	4.16	5.81	3.4	4.24	0.753	0.764	2.99	4.61	1.12	5.96	0.563	5.32
CGAACCAGGTCATTGACAGGACAGTGAATAGTAA	5.53	3.65	0.747	2.7	0.324	4.37	4.46	4.07	0.956	2.96	4.92	5.01	0.122	0.405	1.32	2.53	0.75	2.92	0.518	3.58
ATCGAAAGGTCGACGAGGTGAGTTTACACCGTTT	4.66	3.45	0.17	2.95	0.407	4.71	2.73	3.1	0.726	2.05	0.636	2	1.01	0.288	1.24	3.35	0.675	3.27	0.024	3.9
ATCCAAAGGTCGTGAGGTGAGTATACAGAAAGGC	5.79	4.82	0.975	3.77	0.687	5.37	5.62	5.62	2.33	4.08	0.752	2.92	1.39	0.827	1.97	3.64	0.629	4.91	1.46	4.4
CGTCAAAGTTCAAGGGAACGTAACAGAAAGCAGC	6.3	5.44	2.42	3.12	0.895	4.42	3.85	4.64	1.76	3.48	0.445	1.36	0.481	1.2	2.69	3.89	2.32	3.09	1.28	5.11
GCTGCTAGGTAAACTGATGGTCAGCTAAAGCTCG	-0.373	-0.492	-0.956	-0.723	-0.701	-0.566	-0.301	-0.644	-0.739	-0.98	0.994	0.0303	-1.25	-0.794	-1.08	-0.636	-0.67	-0.68	-1.2	-0.155
GCGACTGGGGCATCAGAAGGTTACCATAACTTAA	-0.0561	0.0873	-0.311	1.22	-0.607	1.65	1.43	1.22	-0.0101	0.461	3.59	3.39	0.195	-0.175	0.756	0.582	-0.271	0.988	-0.432	1.2
ATCGAAAGGTCGAAGGTGAGAATACCCACCCGAA	4.1	3.81	0.0457	2.94	0.451	4.73	4.6	4.93	2.85	4.31	0.14	2.32	0.346	0.631	1.03	3.1	0.0633	4.65	0.941	3.83
CCTTACGGTTCACTCCAGGTTATAGCATCGGAGT	2.82	6.46	2.54	3.58	0.998	2.21	0.562	0.77	0.224	0.483	0.278	0.401	0.147	1.01	1.62	3.53	1.46	2.25	1.57	1.29
CAAACTAGGTAACAGAGGTCAAAGTCCGTGCGTA	5.29	6.1	7.34	5.38	1.74	5.84	6.67	6.35	3.97	5.74	6.99	6.88	1.9	1.28	4.37	6	3.25	6.67	1.62	4.11
GCAGACAGGTGAAACGCAGGTAACTCTGGGTGGC	-0.204	-0.034	-0.674	-0.472	-1.14	0.489	0.484	0.284	-0.673	-0.347	1.28	0.558	-1.09	-1.05	-0.859	-0.322	-1.1	0.0559	-1.16	0.63
GCTCGGAGGACAAGGTCAGACCTTTGTCCGTAGA	2.03	2.52	-0.219	1.95	0.0255	3.08	1.88	2.61	-0.0164	1.74	-0.401	1.17	-0.273	-0.216	0.937	2.18	-0.193	2.61	-0.422	3.67
ACTGTTAGTTGAGACGAGGGCAACCGATAGGTTG	0.919	0.0939	-0.0594	0.0493	0.747	0.275	0.412	-0.13	-0.0644	0.0713	-0.176	0.773	0.909	0.848	0.542	1.2	0.0894	0.667	0.756	1.21
CCAGACAGGTGAGAAGGAAACTCAGCCTCGATTA	0.0152	-0.159	0.111	-0.146	-0.36	0.0665	0.519	0.482	-0.0162	0.249	1.07	0.281	0.656	-0.614	0.615	-0.158	0.143	0.0468	0.447	0.0743
CGAACTAGGTCAAGGACATTGAATCTCCGCACGC	3.45	2.4	0.44	1.68	0.0209	4.43	7.54	6.28	4.19	6	8.24	7.84	1.49	0.731	1.29	1.56	0.252	2.12	0.87	3.98
